# Results: the supplement of paper PMC8877412
# Where a name gives a salt, the structure may show the parent alone. ± gives the uncertainty stated by the source.
# Test system: NCC-PMP1-C1
# Test: cell viability relative to DMSO control; higher = less growth inhibition
# Conditions: 10 µM; 72 h
# Method: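 NCC-PMP1-C1 pseudomyxoma peritonei cells were seeded in 384-well plates coated with Matrigel and MEF (1e4 cells). Viability was read after 72 h by CCK-8 and expressed as % of the DMSO control, mean ± SD of duplicates.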
row,Compound,cell viability [%]
1,CN(Cc1cnc2nc(N)nc(N)c2n1)c1ccc(C(=O)N[C@@H](CCC(=O)O)C(=O)O)cc1 [Methotrexate],110 ± 1.7
2,Cc1nc(NC(=O)N2CCC[C@H]2C(N)=O)sc1-c1ccnc(C(C)(C)C(F)(F)F)c1 [Alpelisib],56.6 ± 3
3,COc1cc2c(Oc3ccc(NC(=O)C4(C(=O)Nc5ccc(F)cc5)CC4)cc3F)ccnc2cc1OCCCN1CCOCC1,2.42 ± 1
4,CCN1CCN(Cc2ccc(Nc3ncc(F)c(-c4cc(F)c5nc(C)n(C(C)C)c5c4)n3)nc2)CC1 [Abemaciclib],65.2 ± 4.2
5,CCOc1cc(C(C)(C)C)ccc1C1=N[C@@](C)(c2ccc(Cl)cc2)[C@@](C)(c2ccc(Cl)cc2)N1C(=O)N1CCN(CCCS(C)(=O)=O)CC1,52.5 ± 3.1
6,COc1cc2nccc(Oc3ccc(NC(=O)C4(C(=O)Nc5ccc(F)cc5)CC4)cc3)c2cc1OC [Cabozantinib malate (XL184)],52.5 ± 6.2
7,CC1(COc2ccc3c(c2)ncn3-c2ccc3cccc(N4CCC(N)CC4)c3n2)COC1,70 ± 8.6
8,C[C@@]12C[C@@]3(O)O[C@@H](O1)[C@]1(COC(=O)c4ccccc4)[C@H]3C[C@@]12O[C@@H]1O[C@H](CO)[C@@H](O)[C@H](O)[C@H]1O [Paeoniflorin],78.6 ± 9
9,CCc1ccc(CCOc2ccc(CC3SC(=O)NC3=O)cc2)nc1 (stereo not given) [Pioglitazone],92.8 ± 5.5
10,Nc1ccn([C@@H]2O[C@H](CO)[C@@H](O)C2(F)F)c(=O)n1 [Gemcitabine],68.1 ± 11
11,C=CC(=O)Nc1cc(Nc2nccc(-c3cn(C)c4ccccc34)n2)c(OC)cc1N(C)CCN(C)C [Osimertinib (AZD9291)],4.44 ± 0.89
12,N=C(N)NC(=N)N1CCOCC1 [Moroxydine HCl],104 ± 11
13,CN(C)C/C=C/C(=O)Nc1cc2c(Nc3ccc(F)c(Cl)c3)ncnc2cc1O[C@H]1CCOC1 [Afatinib (BIBW2992) Dimaleate],29.3 ± 2.4
14,COc1cc2c(cc1O)CCN[C@]21CS[C@@H]2c3c(OC(C)=O)c(C)c4c(c3[C@H](COC1=O)N1[C@@H]2[C@H]2c3c(cc(C)c(OC)c3O)C[C@@H]([C@@H]1O)N2C)OCO4 [Trabectedin],-0.842 ± 0.95
15,CN(N=O)C(=O)NC1C(O)OC(CO)C(O)C1O (stereo not given) [Streptozotocin (STZ)],111 ± 3.5
16,CC(C)C[C@H](NC(=O)[C@H](Cc1ccccc1)NC(=O)c1cnccn1)B(O)O [Bortezomib (PS-341)],-0.129 ± 0.47
17,CNC(=O)c1cc(Oc2ccc(NC(=O)Nc3ccc(Cl)c(C(F)(F)F)c3)c(F)c2)ccn1 [Regorafenib (BAY 73-4506)],147 ± 11
18,Nc1ccn([C@@H]2O[C@H](CO)[C@@H](O)C2(F)F)c(=O)n1 [Gemcitabine HCl],67.5 ± 15
19,CCCCNC(=O)NS(=O)(=O)c1ccc(C)cc1 [Tolbutamide],96.4 ± 6.1
20,N#Cc1ccc(C(c2ccc(C#N)cc2)n2cncn2)cc1 [Letrozole],129 ± 29

row,Compound,cell viability [%]
1,CCN1CCN(Cc2ccc(Nc3ncc(F)c(-c4cc(F)c5nc(C)n(C(C)C)c5c4)n3)nc2)CC1 [Abemaciclib mesylate],77.7 ± 1.2
2,CCN1CCN(c2ccc(Nc3cc(N(C)C(=O)Nc4c(Cl)c(OC)cc(OC)c4Cl)ncn3)cc2)CC1,56.5 ± 0.47
3,O=C(O)C1=CO[C@@H](O[C@@H]2O[C@H](CO)[C@@H](O)[C@H](O)[C@H]2O)[C@@H]2C(CO)=CC[C@H]12 [Geniposidic acid],97.1 ± 2.2
4,CC(C)(OCc1nn(Cc2ccccc2)c2ccccc12)C(=O)O [Bindarit],104 ± 7.1
5,O=[n+]1c(CBr)c(CBr)n([O-])c2ccccc21 [Conoidin A],112 ± 22
6,COc1cc2nccc(Oc3ccc(NC(=O)C4(C(=O)Nc5ccc(F)cc5)CC4)cc3)c2cc1OC,48.9 ± 2.8
7,COc1c2occc2cc2ccc(=O)oc12 [Methoxsalen],92.6 ± 16
8,COc1nc(N)nc2c1ncn2[C@@H]1O[C@H](CO)[C@@H](O)[C@@H]1O [Nelarabine],127 ± 21
9,Nc1nc(F)nc2c1ncn2[C@@H]1O[C@H](COP(=O)(O)O)[C@@H](O)[C@@H]1O [Fludarabine Phosphate],-11.4 ± 1.5
10,COC(=O)N[C@H](C(=O)N[C@@H](Cc1ccccc1)[C@@H](O)CN(Cc1ccc(-c2ccccn2)cc1)NC(=O)[C@@H](NC(=O)OC)C(C)(C)C)C(C)(C)C [Atazanavir Sulfate],109 ± 1.1
11,Cn1nnc2c(C(N)=O)ncn2c1=O [Temozolomide],118 ± 5.8
12,FC(F)(F)c1ccc(CNc2ccc(Cc3c[nH]c4ncc(Cl)cc34)cn2)cn1 [Pexidartinib (PLX3397)],63.2 ± 6
13,Oc1ncnc2[nH]ncc12 [Allopurinol],123 ± 13
14,N#CC[C@H](C1CCCC1)n1cc(-c2ncnc3[nH]ccc23)cn1,83.6 ± 8.2
15,O=C(Nc1nc2cccc(-c3ccc(CN4CCS(=O)(=O)CC4)cc3)n2n1)C1CC1 [Filgotinib (GLPG0634)],93.7 ± 8.6
16,CNC(=O)c1cc(Oc2ccc(NC(=O)Nc3ccc(Cl)c(C(F)(F)F)c3)cc2)ccn1 [Sorafenib],-8.05 ± 0.27
17,COc1cc([C@@H]2c3cc4c(cc3[C@@H](O[C@@H]3O[C@@H]5CO[C@@H](C)O[C@H]5[C@H](O)[C@H]3O)[C@H]3COC(=O)[C@H]23)OCO4)cc(OC)c1O [Etoposide],61.1 ± 1.9
18,O=c1[nH]c(=O)n(C2CCCO2)cc1F (stereo not given),108 ± 3.1
19,CNC(=O)c1ccc(-c2cnc3ncc(Cc4ccc5ncccc5c4)n3n2)cc1F,108 ± 9.8
20,COc1ccc(C2=N[C@@H](c3ccc(Cl)cc3)[C@@H](c3ccc(Cl)cc3)N2C(=O)N2CCNC(=O)C2)c(OC(C)C)c1 [Nutlin-3],74.1 ± 4.9
